Inconclusive results are not listed. Unmarked numbers belong to inactive results. The source made the active and inactive calls. The call rests on the fitted dose curve; in most records, active means well fitted curve in the direction sought with a large enough effect; inconclusive means small, poorly fitted or top-dose-only effect, or another doubt; inactive means no such curve, though single readings can be large; an effect the other way counts as inactive or inconclusive.
Columns and labels:
[1] = Quantitative High-Throughput drug screen in 47 multiple myeloma cell lines against the NCATS MIPE library collection: KMS12PE_JCRB cell viability assay (AID 1918972); further: nearly all actives have a fitted effect of over 30% in size; further: potency means the concentration at half of the fitted maximal effect
Method in brief: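 Steps: seed 500 cells per well; pin-transfer MIPE 4.0 library; incubate 48 h at 37C, 5% CO2, humidified; add CellTiter-Glo, 5 min room temperature; read luminescence.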

[2] = Quantitative High-Throughput drug screen in 47 multiple myeloma cell lines against the NCATS MIPE library collection: KMS20_JCRB cell viability assay (AID 1918973); further: nearly all actives have a fitted effect of over 45% in size; further: potency means the concentration at half of the fitted maximal effect
Method in brief: (§1)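 CellTiter-Glo ATP luminescence gave viability after 48 h compound treatment at 37C of 500 multiple myeloma cells per well. Normalisation used DMSO-only wells as 100% and media-only wells as 0% viability; primary qHTS of approved and investigational drugs.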

[3] = Quantitative High-Throughput drug screen in 47 multiple myeloma cell lines against the NCATS MIPE library collection: KMS26_JCRB cell viability assay (AID 1918975); further: nearly all actives have a fitted effect of over 45% in size; further: potency means the concentration at half of the fitted maximal effect
Method in brief: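 CellTiter-Glo luminescence (ATP) after 48 h compound exposure, 37C/5% CO2; 500 cells/well; MIPE 4.0 approved/investigational drugs pinned in; DMSO = 100%, media only = 0% viability.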

[4] = Quantitative High-Throughput drug screen in 47 multiple myeloma cell lines against the NCATS MIPE library collection: MMM1_PLB cell viability assay (AID 1918976); further: potency means the concentration at half of the fitted maximal effect; nearly all actives have a fitted effect of over 35% in size
Method in brief: (§2)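 Inhibition of viability over 48 h was scored by ATP content (CellTiter-Glo) in 500-cell wells. Zero and full viability were defined by media-only and DMSO-only wells.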

[5] = Quantitative High-Throughput drug screen in 47 multiple myeloma cell lines against the NCATS MIPE library collection: NCIH929_DSMZ cell viability assay (AID 1918978); further: nearly all actives have a fitted effect of over 35% in size; further: potency means the concentration at half of the fitted maximal effect
Method in brief: as §2

[6] = Quantitative High-Throughput drug screen in 47 multiple myeloma cell lines against the NCATS MIPE library collection: OCIMY1_PLB cell viability assay (AID 1918979); further: nearly all actives have a fitted effect of over 35% in size; further: potency means the concentration at half of the fitted maximal effect
Method in brief: as §2

[7] = Quantitative High-Throughput drug screen in 47 multiple myeloma cell lines against the NCATS MIPE library collection: MM1S_ATCC cell viability assay (AID 1918980); further: nearly all actives have a fitted effect of over 45% in size; further: potency means the concentration at half of the fitted maximal effect
Method in brief: as §2

[8] = Quantitative High-Throughput drug screen in 47 multiple myeloma cell lines against the NCATS MIPE library collection: MM1R_ATCC cell viability assay (AID 1918981); further: nearly all actives have a fitted effect of over 35% in size; further: potency means the concentration at half of the fitted maximal effect
Method in brief: as §2

[9] = Quantitative High-Throughput drug screen in 47 multiple myeloma cell lines against the NCATS MIPE library collection: LP1_DSMZ cell viability assay (AID 1918982); further: nearly all actives have a fitted effect of over 35% in size; further: potency means the concentration at half of the fitted maximal effect
Method in brief: as §2

[10] = Quantitative High-Throughput drug screen in 47 multiple myeloma cell lines against the NCATS MIPE library collection: KMS28PE_JCRB cell viability assay (AID 1918983); further: nearly all actives have a fitted effect of over 35% in size; further: potency means the concentration at half of the fitted maximal effect
Method in brief: as §2

[11] = Quantitative High-Throughput drug screen in 47 multiple myeloma cell lines against the NCATS MIPE library collection: L363_DSMZ cell viability assay (AID 1918984); further: nearly all actives have a fitted effect of over 40% in size; further: potency means the concentration at half of the fitted maximal effect
Method in brief: as §2

[12] = Quantitative High-Throughput drug screen in 47 multiple myeloma cell lines against the NCATS MIPE library collection: OCIMY5_PLB cell viability assay (AID 1918988); further: nearly all actives have a fitted effect of over 65% in size; further: potency means the concentration at half of the fitted maximal effect
Method in brief: as §2

[13] = Quantitative High-Throughput drug screen in 47 multiple myeloma cell lines against the NCATS MIPE library collection: SKMM1_PLB cell viability assay (AID 1919863); details: SKMM1 myeloma viability, CellTiter-Glo ATP, 48 h; viability: stronger effect = lower value; further: nearly all actives have a fitted effect of over 35% in size; further: potency means the concentration at half of the fitted maximal effect
Method in brief: as §2

[14] = Quantitative High-Throughput drug screen in 47 multiple myeloma cell lines against the NCATS MIPE library collection: U266_ATCC cell viability assay (AID 1919864); further: nearly all actives have a fitted effect of over 35% in size; further: potency means the concentration at half of the fitted maximal effect
Method in brief: as §2

[15] = Quantitative High-Throughput drug screen in 47 multiple myeloma cell lines against the NCATS MIPE library collection: XG6_PLB cell viability assay (AID 1919865); further: nearly all actives have a fitted effect of over 40% in size; further: potency means the concentration at half of the fitted maximal effect
Method in brief: as §2

[16] = Quantitative High-Throughput drug screen in 47 multiple myeloma cell lines against the NCATS MIPE library collection: MOLP8_DSMZ cell viability assay (AID 1918977); further: nearly all actives have a fitted effect of over 45% in size; further: potency means the concentration at half of the fitted maximal effect
Method in brief: as §2

[17] = Quantitative High-Throughput drug screen in 47 multiple myeloma cell lines against the NCATS MIPE library collection: KMS34_JCRB cell viability assay (AID 1918985); further: nearly all actives have a fitted effect of over 40% in size
Method in brief: as §2

[18] = Quantitative High-Throughput drug screen in 47 multiple myeloma cell lines against the NCATS MIPE library collection: OCIMY7_PLB cell viability assay (AID 1918987); further: potency means the concentration at half of the fitted maximal effect; nearly all actives have a fitted effect of over 65% in size
Method in brief: as §2

[19] = Quantitative High-Throughput drug screen in 47 multiple myeloma cell lines against the NCATS MIPE library collection: OPM1_PLB cell viability assay (AID 1918989); further: nearly all actives have a fitted effect of over 40% in size; further: potency means the concentration at half of the fitted maximal effect
Method in brief: as §2

[20] = Quantitative High-Throughput drug screen in 47 multiple myeloma cell lines against the NCATS MIPE library collection: KMS21BM_JCRB cell viability assay (AID 1918974); details: ATP luminescence, 48 h; viability: at 45.8 µM (top of the series) unless noted; further: potency means the concentration at half of the fitted maximal effect
Method in brief: as §1

CS(=O)(=O)c1cccc(CNc2nc(Nc3ccc4c(c3)CCC(=O)N4)ncc2C(F)(F)F)c1
Potency [1]: 4.69 µM (active)
Potency [2]: 14.8 µM (active)
Potency [3]: 18.7 µM (active)
Potency [4]: 23.5 µM (active)
Potency [5]: 10.5 µM (active)
Potency [6]: 16.6 µM (active)
Potency [7]: 18.7 µM (active)
Potency [8]: 20.9 µM (active)
Potency [9]: 18.7 µM (active)
Potency [10]: 23.5 µM (active)
Potency [11]: 6.62 µM (active)
Potency [12]: 18.7 µM (active)
Potency [13]: 20.9 µM (active)
Potency [14]: 18.7 µM (active)
Potency [15]: 8.33 µM (active)

O=C(O)[C@@H](c1ccc(OCc2ccc3ccccc3n2)cc1)C1CCCC1
Potency [1]: inactive
Potency [2]: inactive
Potency [3]: 0.0012 µM (active)
Potency [16]: inactive
Potency [5]: inactive
Potency [6]: inactive
Potency [7]: inactive
Potency [9]: inactive
Potency [10]: inactive
Potency [11]: inactive
Potency [17]: inactive
Potency [18]: 5.9 µM (active)
Potency [19]: inactive
viability [13]: 106%
Potency [14]: inactive

C[C@]12CC[C@H](O)CC1=CC[C@@H]1[C@H]2CC[C@]2(C)C(c3cccnc3)=CC[C@H]12
Potency [1]: inactive
Potency [2]: inactive
Potency [3]: inactive
Potency [6]: inactive
Potency [8]: inactive
Potency [9]: inactive
Potency [10]: inactive
Potency [11]: inactive
Potency [17]: inactive
Potency [12]: inactive
Potency [13]: 1.82 µM (active)
Potency [14]: inactive
Potency [15]: 3.23 µM (active)

COc1ccc(-c2oc3cc(OC)ccc3c2C(=O)c2ccc(C#N)cc2)cc1
Potency [1]: 10.5 µM (active)
Potency [2]: inactive
Potency [20]: 1.32 µM (active)
Potency [3]: inactive
Potency [16]: inactive
Potency [6]: inactive
Potency [7]: 10.5 µM (active)
Potency [8]: inactive
Potency [10]: inactive
Potency [11]: 3.32 µM (active)
Potency [17]: inactive
Potency [18]: 14.8 µM (active)
Potency [12]: inactive
Potency [14]: 16.6 µM (active)
Potency [15]: 3.32 µM (active)

CCCc1nn(C)c2c(=O)[nH]c(-c3cc(S(=O)(=O)N4CCN(C)CC4)ccc3OCC)nc12
Potency [1]: inactive
Potency [2]: 18.7 µM (active)
Potency [4]: 23.5 µM (active)
Potency [7]: 20.9 µM (active)
Potency [11]: inactive
Potency [12]: 7.43 µM (active)
Potency [14]: 20.9 µM (active)

COc1ccc(CC2=NN3C([C@@H](CCc4ccccc4)[C@@H](C)O)=NC(C)C3C(=O)N2)cc1OC (some centres not stated)
Potency [1]: inactive
Potency [2]: inactive
Potency [16]: inactive
Potency [5]: inactive
Potency [6]: inactive
Potency [7]: inactive
Potency [9]: inactive
Potency [10]: inactive
Potency [17]: inactive
Potency [12]: inactive
Potency [19]: 2.64 µM (active)
viability [13]: 138%
Potency [14]: inactive

CCC(=O)N[C@H]1CC[C@H](C(=O)N(C)c2ccc(-c3nc4ccccc4o3)cc2)C1
Potency [1]: 4.69 µM (active)
Potency [2]: 7.43 µM (active)
Potency [4]: 14.8 µM (active)
Potency [5]: 2.96 µM (active)
Potency [6]: inactive
Potency [7]: 5.26 µM (active)
Potency [8]: 3.72 µM (active)
Potency [10]: 18.7 µM (active)
Potency [11]: 16.6 µM (active)
Potency [17]: inactive
Potency [18]: 8.33 µM (active)
viability [13]: 132%
Potency [15]: 8.33 µM (active)

Cn1c(=O)c(F)c(Nc2ccc(I)cc2F)c2c(=O)n(C[C@@H](O)CO)cnc21
Potency [1]: 18.7 µM (active)
Potency [2]: 0.0118 µM (active)
Potency [3]: inactive
Potency [16]: inactive
Potency [6]: inactive
Potency [8]: inactive
Potency [9]: inactive
Potency [10]: inactive
Potency [17]: inactive
Potency [14]: 9.35 µM (active)

CCCCNc1cc(C(=O)O)cc(S(N)(=O)=O)c1Oc1ccccc1
Potency [1]: inactive
Potency [2]: inactive
Potency [3]: inactive
Potency [16]: inactive
Potency [5]: inactive
Potency [6]: inactive
Potency [8]: inactive
Potency [9]: inactive
Potency [10]: inactive
Potency [17]: inactive
Potency [19]: inactive
viability [13]: 158%

COc1ccccc1-c1cccc(-c2c(O)c3cc(C#N)c(Cl)cc3[nH]c2=O)c1
Potency [1]: 48.1 µM (active)
Potency [2]: inactive
viability [20]: 162% [at 92.2 µM] (active)
Potency [3]: inactive
Potency [16]: inactive
Potency [6]: inactive
Potency [7]: inactive
Potency [8]: inactive
Potency [10]: inactive
Potency [17]: inactive
Potency [12]: inactive
viability [13]: 104%
Potency [14]: inactive
Potency [15]: 34 µM (active)

Nc1nc2[nH]cc(CCc3ccc(C(=O)N[C@@H](CCC(=O)O)C(=O)O)cc3)c2c(=O)[nH]1
Potency [1]: 1.32 µM (active)
Potency [2]: inactive
Potency [3]: inactive
Potency [4]: 2.09 µM (active)
Potency [5]: inactive
Potency [6]: inactive
Potency [8]: inactive
Potency [9]: inactive
Potency [10]: inactive
Potency [19]: 2.96 µM (active)
Potency [13]: 5.26 µM (active)
Potency [15]: inactive

CCOC(=O)C1=C[C@]2(CC)CCCN3CCc4c(n1c1ccccc41)[C@@H]32
Potency [1]: 10.5 µM (active)
Potency [2]: 5.9 µM (active)
Potency [3]: 26.4 µM (active)
Potency [4]: 14.8 µM (active)
Potency [16]: 18.7 µM (active)
Potency [5]: 8.33 µM (active)
Potency [7]: 11.8 µM (active)
Potency [8]: 11.8 µM (active)
Potency [9]: 20.9 µM (active)
Potency [10]: 20.9 µM (active)
Potency [11]: 11.8 µM (active)
Potency [12]: 13.2 µM (active)
Potency [13]: 26.4 µM (active)
Potency [14]: 16.6 µM (active)
Potency [15]: 7.43 µM (active)

Oc1cccc(-c2nc(N3CCOCC3)c3oc4ncccc4c3n2)c1
Potency [1]: 0.121 µM (active)
Potency [2]: 0.152 µM (active)
viability [20]: 37.2% [at 92.2 µM] (active)
Potency [3]: 0.215 µM (active)
Potency [4]: 0.0679 µM (active)
Potency [16]: 0.0152 µM (active)
Potency [5]: 0.0191 µM (active)
Potency [7]: 0.0679 µM (active)
Potency [8]: 0.0679 µM (active)
Potency [10]: 0.0762 µM (active)
Potency [12]: 0.382 µM (active)
Potency [14]: 0.054 µM (active)
Potency [15]: 0.136 µM (active)
